Data reported in the supplement of paper PMC10338343.
± gives the standard deviation.

What was measured:
[1] = system: MILI (PIWIL2) piRISC loaded with L1MC piRNA (26 nt); test: pre-steady-state target cleavage rate (min^-1); guide: L1MC piRNA 5'p-UAACUAAAUACUAUGCAAGCUGUAGG; higher = faster piRNA-guided slicing of the target
In short: (§1)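 Active affinity-purified piRISC (1 nM) loaded with one synthetic guide was mixed with a transcribed, DNA-blocked target RNA library (0.1 nM), with or without 500 nM GTSF1 partner protein, in HEPES–potassium acetate buffer at 33 °C for 0–8 or 0–960 min. Uncleaved targets were sequenced, normalised to depth and to weakly complementary targets, and pooled across three trials, with k3 capped at 0.0001 min^-1. The pre-steady-state cleavage rate was determined with a burst-and-steady-state fit.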

[2] = system: EfPiwi piRISC loaded with L1MC piRNA (26 nt); test: pre-steady-state target cleavage rate (min^-1); auxiliary factor: 500 nM Ephydatia muelleri Gtsf1; guide: L1MC piRNA 5'p-UAACUAAAUACUAUGCAAGCUGUAGG; MIWI and MILI are mouse PIWI proteins and EfPiwi is from a freshwater sponge; tags in brackets are library labels; higher = faster piRNA-guided slicing of the target
In short: as §1

[3] = auxiliary factor: 500 nM mouse GTSF1
[4] = auxiliary factor: none (no GTSF1)

Sequence	pre-steady-state target cleavage rate [1, 3]	pre-steady-state target cleavage rate [1, 4]	pre-steady-state target cleavage rate [2]
UCCUGGUUGUGCUUGCAUAGUAUUUAGUAA	0.0938 ± 0.02	0.00427 ± 0.0031	0.00401 ± 0.0038
UCCUCCUACAGCUUGCGUAGUAUUUAGUUA	0.28 ± 0.015	0.0113 ± 0.003	0.031 ± 0.011
UCCUGCUACAGCUUGCUAAGUAUUUAGUUA	0.176 ± 0.018	0.00399 ± 0.0022	0.00353 ± 0.0029
UCCUGCUACAGCUUGCAUUGUAUUUUGUUA	0.159 ± 0.024	0.00301 ± 0.0027	0.00346 ± 0.0021
UCCUGGAUCACGUUGCAUAGUAUUUAGAAA	0.128 ± 0.022	0.00275 ± 0.0027	0.00652 ± 0.0044
UCCUGGAUGUGCUUUGCAUAGUAUUUAGUUA	0.157 ± 0.016	0.0132 ± 0.0033	0.00805 ± 0.003
UCCUGGAUGUCCUUUGCAUAGUAUUUAGUUA	0.0866 ± 0.015	0.0072 ± 0.0024	0.00785 ± 0.0043
UCCUGGUAGAGCUUGCAUAGUAUUUUGUUA	0.143 ± 0.03	0.00365 ± 0.003	0.00292 ± 0.0029
UCCUGGAUCAGCCUUGCAUAGUAUUUAGUUA	0.249 ± 0.023	0.00595 ± 0.0023	0.0303 ± 0.0094
UCCUGGUACACCAUGCAUAGUAUUUAGUUA	0.176 ± 0.033	0.0052 ± 0.0033	0.00335 ± 0.0031
UCCUGGAUGACUUGCAUAGUAUUUAGUUA	0.171 ± 0.014	0.004 ± 0.0027	0.0058 ± 0.0023
UCCUGGAUCAACUUGCAUAGUAUUUAGUUA	0.265 ± 0.017	0.00729 ± 0.0025	0.0635 ± 0.018
UCCUGGAUGAGCUUGCAUAGUGUUUAGUUA	0.117 ± 0.016	0.00732 ± 0.0031	0.00987 ± 0.0028
UCCUGGAUGAGCUUGCAUAGUAUUUCAGUUA	0.207 ± 0.048	0.00415 ± 0.0028	0.00264 ± 0.0023
UCCUCCAACAGCUUGCAUACUAUUUAGUUA	0.0905 ± 0.012	0.00321 ± 0.0025	0.00961 ± 0.0032
UCCUGGAACAGCUUGCAAAGUAUUUAGAUA	0.085 ± 0.014	0.00298 ± 0.0022	0.0036 ± 0.0024
UCCUGGUACAGCAUGCAUAGUAUUUAGUUA	0.268 ± 0.02	0.0158 ± 0.004	0.0111 ± 0.0041
UCCUGCUACAGCUUGCAAUGUAUUUAGUUA	0.0986 ± 0.014	0.00809 ± 0.002	0.00312 ± 0.0024
UCCUGCUACAGGCUUGCAUAGUAUUUAGUUA	0.241 ± 0.014	0.0112 ± 0.0031	0.00977 ± 0.0027
UCCUGCUAUCAGCUUGCAUAGUAUUUAGUUA	0.268 ± 0.022	0.00819 ± 0.0029	0.0613 ± 0.015
UCCUACUACAGCUUGCAUAGUAUUUAGUUA	0.294 ± 0.02	0.00883 ± 0.0027	0.0579 ± 0.018
UCCUGGUAAAGCUUGCAUAGUAUUUAGUUA	0.183 ± 0.017	0.00996 ± 0.0023	0.00606 ± 0.002
UCCUGGAUCAGCUUGCAUAGUAAAUAGUUA	0.171 ± 0.024	0.00496 ± 0.0026	0.00673 ± 0.0027
UCCUGGAACCAGCUUGCAUAGUAUUUAGUUA	0.365 ± 0.032	0.00736 ± 0.0021	0.0336 ± 0.0098
UCCUGAUACAGCUUGCAUAGUAUUUAGUUA	0.269 ± 0.02	0.00917 ± 0.0027	0.0427 ± 0.014

Sequence	pre-steady-state target cleavage rate [1, 3]	pre-steady-state target cleavage rate [1, 4]	pre-steady-state target cleavage rate [2]
UCCUGGGACAGCUUGCAUAGUAUUUAGUUA	0.231 ± 0.024	0.0138 ± 0.0034	0.0163 ± 0.0059
UCCUGGUACAGCUUGCAUAGUAUUUAGUUU [g2:g24:cont:t1U]	0.249 ± 0.016	0.0218 ± 0.0053	0.117 ± 0.038
UCCUGGAUGAGCCUUGCAUAGUAUUUAGUUA	0.16 ± 0.02	0.0071 ± 0.0027	0.00885 ± 0.0032
UCCUCCUAGAGCUUGCAUAGUAUUUAGUAA	0.201 ± 0.021	0.00313 ± 0.0024	0.00608 ± 0.0021
UCCUGGUACAGCUUGAAUAGUAUUUAGUUA	0.302 ± 0.055	0.00915 ± 0.0046	0.0053 ± 0.0028
UCCUGGAUGUGCUGUGCAUAGUAUUUAGUUA	0.131 ± 0.015	0.00886 ± 0.004	0.00568 ± 0.0024
UCCUGGAACUAGCUUGCAUAGUAUUUAGUUA	0.132 ± 0.021	0.00841 ± 0.0027	0.0126 ± 0.0045
UCCUGGAUCAGCAUGCAUUGUAUUUAGUUA	0.15 ± 0.014	0.00792 ± 0.0027	0.00421 ± 0.0021
UCCUCCUGACAGCUUGCAUAGUAUUUAGUUA	0.217 ± 0.018	0.00896 ± 0.0026	0.0255 ± 0.008
UCCUGGAUGUCGGUGCAUAGUAUUUAGUUA	0.0897 ± 0.011	0.00862 ± 0.0023	0.00511 ± 0.0033
UCCUGGAUCAGGUUGGAUAGUAUUUAGUUA	0.164 ± 0.013	0.0112 ± 0.0027	0.00425 ± 0.003
UCCUGGAUCAGCUUGCAUAGUCUUUAGUUA	0.191 ± 0.011	0.00789 ± 0.0024	0.0204 ± 0.0053
UCCUCCUACAGCUUGCAUAGUCUUUAGUUA	0.198 ± 0.023	0.00522 ± 0.0021	0.0068 ± 0.0025
UCCUGGAUCAAGCUUGCAUAGUAUUUAGUUA	0.237 ± 0.018	0.0103 ± 0.0028	0.0542 ± 0.012
UCCUGCUACACCUUGCUUAGUAUUUAGUUA	0.2 ± 0.017	0.00572 ± 0.0028	0.00903 ± 0.0035
UCCUGGUACAGCUUGCAUAGUAUAUUGUUA	0.146 ± 0.042	0.00411 ± 0.0035	0.00333 ± 0.0026
UCCUCCUUCAGGUUGCAUAGUAUUUAGUUA	0.239 ± 0.013	0.0102 ± 0.002	0.0528 ± 0.012
UCCUGCUACAGCUUGCUAGUAUUUAGUUA	0.0195 ± 0.0079	0.00519 ± 0.002	0.00473 ± 0.0031
UCCUGGAUGUCCUUGCAUAGUAUUAAGUUA	0.116 ± 0.019	0.00289 ± 0.0026	0.00404 ± 0.0034
UCCUCCUAGCAGCUUGCAUAGUAUUUAGUUA	0.295 ± 0.018	0.011 ± 0.0028	0.0339 ± 0.0083
UCCUGGUACUGCUUGCAUUGUAUUUAGUUA	0.0791 ± 0.015	0.00624 ± 0.0037	0.00516 ± 0.0027
UCCUGGUUCAGCAUGCAUAGUAUUUAGUUA	0.199 ± 0.026	0.0092 ± 0.0032	0.0347 ± 0.0092
UCCUGGAACACCUUGCAUAGUAAUUAGUUA	0.191 ± 0.031	0.00362 ± 0.0024	0.00283 ± 0.0022
UCCUCCUACAGCUUGCAUAGUAUUUAGUUU [g2:g26:cont:t1U]	0.35 ± 0.02	0.0339 ± 0.0087	0.265 ± 0.062
UCCUGGAUCAGCUUGCAUAGUAUUUGAGUUA	0.222 ± 0.036	0.00502 ± 0.0022	0.00696 ± 0.0028
